From PubChem BioAssay come the findings set out here.

Test [1] in a line: antimalarial activity against Dd2 strain (AID 2302;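 active = growth inhibition above 50% at the single 2 µM test dose, taken to imply half-maximal potency below 2 µM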;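 also: 0% = DMSO untreated growth and 100% = chloroquine plus artemisinin killed control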). The note with it: P. falciparum Dd2 in RBCs, LDH growth readout, 72 h; at 2 µM; stronger effect = higher value.
The nature of test [2]: HepG2 cytotoxicity, primary screen, cytotoxicity control for P. falciparum antimalarial project, cell-based, ATP luminescence (AID 2303;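 active = inhibition above 50%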;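 also: 0% = DMSO wells and 100% = digitonin-killed cells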). The note with it: HepG2 viability, 24-48 h, at 10 µM, stronger effect = higher value.
The target in test [3] is L-lactate dehydrogenase (Plasmodium falciparum (isolate CDC / Honduras)) (UniProt Q27743). As to the kind of experiment: PfLDH activity inhibition – cell lysate, 3D7 strain, counter-screen for P. falciparum growth inhibition project (AID 2304).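 Also: 0% = vehicle and 100% = reference inhibitor.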 The note with it: P. falciparum 3D7 crude extract, LDH APAD/NBT absorbance; at 2 µM; stronger effect = higher value. (The purpose of a counterscreen is to sort out artefacts and off-target activity.)
L-lactate dehydrogenase (Plasmodium falciparum (isolate CDC / Honduras)), sequence (Q27743 whole entry, looked up): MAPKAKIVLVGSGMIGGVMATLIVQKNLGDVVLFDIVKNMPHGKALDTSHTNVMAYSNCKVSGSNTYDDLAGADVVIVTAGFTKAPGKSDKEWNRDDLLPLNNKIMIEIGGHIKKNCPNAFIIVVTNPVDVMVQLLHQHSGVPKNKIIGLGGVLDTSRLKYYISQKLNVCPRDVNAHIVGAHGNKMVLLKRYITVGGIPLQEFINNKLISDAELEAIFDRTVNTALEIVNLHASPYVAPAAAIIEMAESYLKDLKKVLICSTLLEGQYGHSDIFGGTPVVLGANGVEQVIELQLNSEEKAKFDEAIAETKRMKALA

Test [4] in a line: inhibition of 3D7 malaria parasite growth – strain 3D7 (AID 2306).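 Also: 0% = DMSO wells and 100% = chloroquine plus artemisinin control wells.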 The note with it: P. falciparum 3D7 erythrocytic growth, LDH absorbance, 72 h; at 2 µM; stronger effect = higher value.
In test [5] the target is Calcium-dependent protein kinase 1 (Plasmodium falciparum (isolate 3D7)) (UniProt P62344). Nature of the test: PfCDPK1 kinase inhibitors, biochemical, TCAMS library (AID 1159585; cut-off not given, nearly all actives have IC50 up to about 0.98 µM;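 also: inhibitors leave more ATP so luminescence rises with inhibition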). The note with it: recombinant PfCDPK1, Kinase-Glo ATP depletion luminescence. Background: Kinase-Glo reads ATP consumption through a luciferase reaction.
Calcium-dependent protein kinase 1 (Plasmodium falciparum (isolate 3D7)), sequence (P62344 whole entry, looked up): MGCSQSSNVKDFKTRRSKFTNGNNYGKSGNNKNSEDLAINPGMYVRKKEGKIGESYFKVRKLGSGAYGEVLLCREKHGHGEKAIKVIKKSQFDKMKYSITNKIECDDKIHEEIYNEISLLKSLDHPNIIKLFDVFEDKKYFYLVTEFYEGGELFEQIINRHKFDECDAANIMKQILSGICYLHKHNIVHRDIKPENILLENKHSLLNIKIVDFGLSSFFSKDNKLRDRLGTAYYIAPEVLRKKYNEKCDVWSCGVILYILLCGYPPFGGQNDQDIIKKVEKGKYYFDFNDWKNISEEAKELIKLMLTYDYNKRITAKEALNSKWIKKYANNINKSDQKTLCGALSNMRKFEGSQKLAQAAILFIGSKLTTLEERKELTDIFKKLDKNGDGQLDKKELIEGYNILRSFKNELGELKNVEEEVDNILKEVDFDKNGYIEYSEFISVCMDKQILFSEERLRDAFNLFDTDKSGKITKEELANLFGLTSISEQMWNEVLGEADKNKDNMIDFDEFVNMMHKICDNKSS
In test [6] the target is Plasmodium falciparum protein kinase 6 (PK6, PF3D7_1337100) (UniProt Q8IDW1). Nature of the test: PfPK6 kinase inhibitors, biochemical, TCAMS library (AID 1159586). The note with it: recombinant PfPK6, Kinase-Glo ATP depletion luminescence.
Plasmodium falciparum protein kinase 6 (PK6, PF3D7_1337100), sequence (Q8IDW1 1-305): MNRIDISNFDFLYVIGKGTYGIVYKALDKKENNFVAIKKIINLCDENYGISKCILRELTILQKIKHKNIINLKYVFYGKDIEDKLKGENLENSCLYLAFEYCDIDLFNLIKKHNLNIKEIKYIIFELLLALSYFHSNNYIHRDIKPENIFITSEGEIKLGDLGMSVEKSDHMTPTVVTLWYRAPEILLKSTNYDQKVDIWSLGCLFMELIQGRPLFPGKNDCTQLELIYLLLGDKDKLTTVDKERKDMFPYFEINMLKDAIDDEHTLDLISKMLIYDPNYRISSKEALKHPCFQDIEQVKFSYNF
Test [7] addresses Protein kinase 7 (PK7), Plasmodium falciparum 3D7 (PF3D7_0213400) (UniProt Q7YTF7). As to the kind of experiment: inhibition of Plasmodium PK7 catalytic activity – biochemical, TCAMS antimalarial set, Kinase-Glo luminescence (AID 1159587). The note with it: recombinant PfPK7, Kinase-Glo ATP depletion luminescence.
Test [8] deals with Calcium-dependent protein kinase 4 (Plasmodium falciparum (isolate 3D7)) (UniProt Q8IBS5). As to the kind of experiment: PfCDPK4 kinase inhibitors, biochemical, TCAMS library (AID 1159588; cut-off not given, nearly all actives have IC50 up to about 0.91 µM). To be noted: recombinant PfCDPK4, Kinase-Glo ATP depletion luminescence.
Calcium-dependent protein kinase 4 (Plasmodium falciparum (isolate 3D7)), sequence (Q8IBS5 whole entry, looked up): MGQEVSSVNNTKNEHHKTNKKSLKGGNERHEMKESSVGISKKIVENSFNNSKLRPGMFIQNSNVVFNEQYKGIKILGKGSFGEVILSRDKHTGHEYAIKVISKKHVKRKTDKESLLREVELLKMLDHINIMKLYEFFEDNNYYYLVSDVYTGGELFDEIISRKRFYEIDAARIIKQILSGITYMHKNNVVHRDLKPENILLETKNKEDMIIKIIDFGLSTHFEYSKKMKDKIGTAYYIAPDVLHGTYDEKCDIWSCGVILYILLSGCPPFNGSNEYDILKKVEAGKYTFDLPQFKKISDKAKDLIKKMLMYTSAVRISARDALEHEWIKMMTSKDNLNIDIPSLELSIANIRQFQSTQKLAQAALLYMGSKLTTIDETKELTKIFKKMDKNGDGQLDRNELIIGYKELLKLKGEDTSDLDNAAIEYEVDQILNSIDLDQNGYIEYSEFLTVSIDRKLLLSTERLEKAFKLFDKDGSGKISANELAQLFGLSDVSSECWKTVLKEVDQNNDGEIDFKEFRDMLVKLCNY

Unmarked numbers belong to inactive results. For some assays here: Entries with a potency or affinity are not part of this list. The source made the active and inactive calls. Unless noted, no rule for the calls is given here.

Protein kinase 7 (PK7), Plasmodium falciparum 3D7 (PF3D7_0213400), sequence (Q7YTF7 1-343): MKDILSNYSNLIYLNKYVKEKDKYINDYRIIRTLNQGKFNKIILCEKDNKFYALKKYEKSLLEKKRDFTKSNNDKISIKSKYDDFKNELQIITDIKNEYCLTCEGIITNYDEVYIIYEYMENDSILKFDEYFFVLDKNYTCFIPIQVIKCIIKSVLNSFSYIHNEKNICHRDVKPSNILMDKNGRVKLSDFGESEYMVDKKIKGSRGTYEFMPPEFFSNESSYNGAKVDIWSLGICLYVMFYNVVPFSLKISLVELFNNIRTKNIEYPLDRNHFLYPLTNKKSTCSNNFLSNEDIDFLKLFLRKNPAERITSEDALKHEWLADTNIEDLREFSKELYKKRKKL

On to `CN1CCN(CCCCCNc2c3ccccc3nc3ccccc23)CC1`, for which the results for the growth inhibition in test [1] and in test [4] were -8% and 99% (active), respectively. Besides, the figures for the inhibition in test [2] and in test [3] were 57% (active) and 5%, respectively. The result in test [5], in test [6], in test [7] and in test [8] was inactive.
As for `CCC(C)CN1CCN(c2ccc(NC(=O)c3cccs3)cc2)CC1C` (configuration not stated), the growth inhibition in test [1] and in test [4] was 94% (active) each time. In addition, the inhibition was -3% in test [2] and 1% in test [3]. For the same compound, the result in test [5], in test [6], in test [7] and in test [8] was inactive.
For `O=C(NCCCN1CCCC1=O)NCc1ccccc1`, the growth inhibition in test [1] was 4%; in test [4] it was 99% (active). Also, the inhibition in test [2] is 8%; in test [3] it was 3%. In addition, the outcome in test [5], in test [6], in test [7] and in test [8] was inactive.
For `COc1ccc(CNCc2ccc(-c3ccc(-c4nc5ccccc5[nH]4)cc3)cc2)cc1`, the figures for the growth inhibition in test [1] and in test [4] were 89% (active) and 103% (active), respectively. In addition, the inhibition is 63% (active) in test [2] and -4% in test [3]. Besides, the result in test [5], in test [6], in test [7] and in test [8] was inactive.
With `c1ccc2c(c1)CN(Cc1ccsc1)CC1(CCN(Cc3c[nH]c4cnccc34)CC1)O2`, the growth inhibition in test [1] was 75% (active); in test [4] it was 87% (active). The inhibition in test [2] is 38%; in test [3] it was -2%. Besides, the result in test [5], in test [6], in test [7] and in test [8] was inactive.
For the compound `CN(C(=O)c1ccccc1)[C@@H]1c2cc(C#N)ccc2OC(C)(C)[C@H]1O`, the growth inhibition was 4% in test [1] and 97% (active) in test [4]. Moreover, the inhibition in test [2] was 8%; in test [3], -3%. The result in test [5], in test [6], in test [7] and in test [8] was inactive.
On to `O=C(Nc1ccc(Cl)c(Cl)c1)Nc1ccc2nccc(N3CCN(Cc4ccccc4)CC3)c2c1`, for which the values for the growth inhibition in test [1] and in test [4] were 100% (active) and 101% (active), respectively. For the same compound, the inhibition is 31% in test [2] and 1% in test [3]. Besides, the outcome in test [5], in test [6], in test [7] and in test [8] was inactive.
Regarding `CN(C)Cc1cc(Nc2ccnc3cc(Cl)ccc23)ccc1O`, the growth inhibition in test [1] and in test [4] was 100% (active) each time. The inhibition in test [2] is 36%; in test [3], -3%. Moreover, the outcome in test [5], in test [6], in test [7] and in test [8] was inactive.
`CC1=C(C(=O)OCCOCc2ccccc2)C(c2ccccc2C(F)(F)F)C(C(=O)OCCOCc2ccccc2)=C(C)N1`: the results for the growth inhibition in test [1] and in test [4] were 87% (active) and 89% (active), respectively. The inhibition in test [2] is -7%; in test [3], 3%. The outcome in test [5], in test [6], in test [7] and in test [8] was inactive.
With `COc1ccc(CCNc2ccnc3cc(Cl)ccc23)cc1OC`, the growth inhibition in test [1] was 92% (active); in test [4] it was 101% (active). Also, the inhibition in test [2] is 4%; in test [3] it was -7%. Further, the result in test [5], in test [6], in test [7] and in test [8] was inactive.
For the compound `CCCCCCCCc1c(C)[nH]c(C)c(Br)c1=O`, the growth inhibition in test [1] was 92% (active); in test [4] it was 96% (active). The inhibition in test [2] is -5%; in test [3], 7%. For the same compound, the outcome in test [5], in test [6], in test [7] and in test [8] was inactive.
Turning to `CC(C)N1CCC(N(Cc2ccc(-c3ccc(C(F)(F)F)cc3)cc2)C(=O)Cn2c(SCc3cccc(F)c3F)cc(=O)c3ccccc32)CC1`, the results for the growth inhibition in test [1] and in test [4] were 77% (active) and 100% (active), respectively. Also, the figures for the inhibition in test [2] and in test [3] were 52% (active) and 1%, respectively. Besides, the outcome in test [5], in test [6], in test [7] and in test [8] was inactive.
With `NC(=O)COc1c(C2CCN(CCCCNC(=O)c3ccc(-c4ccc(Cl)cc4)c(O)c3)CC2)ccc2c1CCCC2`, the growth inhibition in test [1] was 72% (active); in test [4] it was 101% (active). For the same compound, the values for the inhibition in test [2] and in test [3] were 97% (active) and 4%, respectively. Further, the outcome in test [5], in test [6], in test [7] and in test [8] was inactive.
For the compound `O=C(Nc1cccc(-c2cccc(-c3nc4ccccc4[nH]3)c2)c1)Nc1ccc(F)c(F)c1F`, the values for the growth inhibition in test [1] and in test [4] were 95% (active) and 98% (active), respectively. The inhibition in test [2] is 78% (active); in test [3] it was -1%. In addition, the outcome in test [5], in test [6], in test [7] and in test [8] was inactive.
For `O=C(Nc1ccc(Cl)cc1)OCCn1nnnc1C(c1ccc(Cl)cc1)N1CCOCC1` (configuration not stated), the figures for the growth inhibition in test [1] and in test [4] were 79% (active) and 90% (active), respectively. Moreover, the inhibition is 1% in test [2] and 4% in test [3]. The outcome in test [5], in test [6], in test [7] and in test [8] was inactive.
With `CNC(=O)c1cc(NCCCNCc2ccc(Cl)c(C(F)(F)F)c2)nc2ccccc12`, the results for the growth inhibition in test [1] and in test [4] were 7% and 91% (active), respectively. Also, the inhibition is 25% in test [2] and -1% in test [3]. Also, the result in test [5], in test [6], in test [7] and in test [8] was inactive.
For the compound `COc1ccc2ncc(F)c(CCN3CC[C@@H](CNCc4ccc5c(c4C)OCCO5)C3)c2n1`, the growth inhibition is 11% in test [1] and 94% (active) in test [4]. The inhibition in test [2] was 17%; in test [3], 1%. The outcome in test [5], in test [6], in test [7] and in test [8] was inactive.
For `COc1ccc(-c2nc(NC(=O)Cc3cccc(OC)c3)sc2C)cc1`, the growth inhibition in test [1] was 77% (active); in test [4], 101% (active). The inhibition in test [2] was 1%; in test [3], -3%. The result in test [5], in test [6], in test [7] and in test [8] was inactive.
For `O=C(Cc1ccc(NC(=O)c2ccc(O)c(-c3ccc(Cl)c(Cl)c3)c2)cc1)NCc1cccc(C(F)(F)F)c1`, the growth inhibition in test [1] is 28%; in test [4], 95% (active). Further, the inhibition in test [2] is -7%; in test [3] it was 0%. Moreover, the outcome in test [5], in test [6], in test [7] and in test [8] was inactive.

What is called inhibition is the change of the read-out against control, counted positive when it falls.
